T1: UNK ZnF1-3 (human, UniProt Q9C0B0 31-174)
T1 sequence: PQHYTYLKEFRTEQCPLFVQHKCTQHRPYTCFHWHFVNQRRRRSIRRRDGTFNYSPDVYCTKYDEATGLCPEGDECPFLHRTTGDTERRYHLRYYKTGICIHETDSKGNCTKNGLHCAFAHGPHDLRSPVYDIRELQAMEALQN

B1: chr7:54825262:54825263:-_ENSG00000132432_ENST00000352861|hu_hu|hu_hu_hu_mus_False|68_108 (ssRNA)
RNA: GGGAGUUCUACAGUCCGACGAUCCUGACUUGGCUCAUCCACAAACUGCAUUACCUGAUCCAUGUUUUACCCAACCGGGAUUGAGAGCGUAGAGACACGUAGCUCAGGAGAGAACCGAGCCCAACGGAACCGGAAGCUGGCAACCAACAGAGGAUUGAGCAUCA
B2: chr5:73697939:73697940:+_ENSMUSG00000029152_ENSMUST00000031038|mus_mus|motif|central (ssRNA)
RNA: GGGAGUUCUACAGUCCGACGAUCUCCUUGGGCAAUAUGGUCAGUAAUACCAGUGGGAGUGGACUCGUUCAUAGAAGCACGGAAUGGAAUUGGCUCAUAACGAGGAAGCGCCUCCUUUUCUAUGUUGUCUGCUGCUGGAGAUGUCAACAGAGGAUUGAGCAUCA
B3: chr10:98281081:98281082:-_ENSG00000077147_ENST00000371142|hu_mus|motif|central (ssRNA)
RNA: GGGAGUUCUACAGUCCGACGAUCAUCGCAAUACAGUCCCCCAGUCAGUCUGUACAUCCAAAUGCAUCCAGGAACCGGCACCGGCGCGACAUUAUUAAUGUUAUAUACAUUUAUUGCCCCCCUUGUUUUGUUUAAUAAUUUCUUCAACAGAGGAUUGAGCAUCA
B4: chr2:47388980:47388981:-_ENSG00000143933_ENST00000272298|hu_mus|hu_hu_hu_mus_True|68_98 (ssRNA)
RNA: GGGAGUUCUACAGUCCGACGAUCUUCAUCUGUUAACUUCUCUCCAAGGUUUGUCAUCACAUGGCGAAGUUCUGCAGCACUAAUAUAGCCAUUGCCAUCCUUAUCAAACACACGGAAUGCUUCUCUAAUCUCUUCUUCACUGUCCAACAGAGGAUUGAGCAUCA
B5: 132634964_132635084_86_5pUTR_ENSMUSG00000030750_ENSMUST00000033006|mouse|control|control (ssRNA)
RNA: GGGAGUUCUACAGUCCGACGAUCCCCGCCUCCAGGGCGGAGAGAUCGCCAGACUGGAGCUCCUACUGGUGGGCUACGCGCAUUCUCCCGCUCACCAGCGGAGUACUUCCGUUUUCCCCGCCCGCUCUGUUGCUAUGGCGCCUUCAACAGAGGAUUGAGCAUCA
B6: chr2:24222969:24222970:+_ENSG00000173960_ENST00000309033|hu_mus|FALSE|FALSE (ssRNA)
RNA: GGGAGUUCUACAGUCCGACGAUCAUUAAUGACACAGCUAUUUAAUGUCAUAUUGGCUAACUAAUAUUUGAAAAAUAGGUAUUUUUUUCUGAAUAGCCUGUUGAGAAAAAUGCACUGACCCUGGCUUAGAGCCAUGUCACUCUCCAACAGAGGAUUGAGCAUCA
B7: chr16:94664741:94664742:+_ENSMUSG00000040785_ENSMUST00000117648|mus_hu|mus_mus_mus_hu_False|48_78 (ssRNA)
RNA: GGGAGUUCUACAGUCCGACGAUCUGGUACUGAUCUUGGUAGCUGAUAUUCAGGAGAAAUGUUGGCCAAGGGUGUAUAUAUGCUGGUGAACUGCGACAAACCUGGUAACACGUUUAUGUAUGCUGGCGGUGUCUGGGUGAUAUCCAACAGAGGAUUGAGCAUCA
B8: 203421096_203421216_3307_3pUTR_ENSG00000204217_ENST00000374580|human|control|control (ssRNA)
RNA: GGGAGUUCUACAGUCCGACGAUCAGAUCCAGAGAAUUAGGCCUCUGUGCUCUUCUGGGCUUUGAUGGCCCAGGAUCUGCUGCUGUGCUUGGAACACCCUGUGCAAGAACAUCUUGUUCUGAACAUGGAUUGCUGUUGUUGUUACAACAGAGGAUUGAGCAUCA
B9: chr11:87793471:87793472:-_ENSMUSG00000020483_ENSMUST00000020775|mus_mus|mus_mus_mus_hu_False|98_98 (ssRNA)
RNA: GGGAGUUCUACAGUCCGACGAUCUGGACUUGAAAAUAAAAAAAAUAGCUGGAUCCCCCACCCCCCCACAUUGUCAACCCUACACGAGAGUUUUGAAGGCGACUCAUGAAAAUCAGCAGCUCAAACGGCAAUGACCACCCCACCCAACAGAGGAUUGAGCAUCA
B10: chr4:57314706:57314707:+_ENSG00000128050_ENST00000264221|hu_mus|hu_hu_hu_mus_True|1_18 (ssRNA)
RNA: GGGAGUUCUACAGUCCGACGAUCCAGAAUUUCAAAAAUAGCUUGUGUGGCAUGACUCAUGAUGUCCACUUCAGUCUGCCCUAUAACAAGGCCAGCAAAACAGAAUUUUGCAGCAAUCAGCUGUUCCUCAGACCACUGUGGGUCCAACAGAGGAUUGAGCAUCA
B11: chr11:87793471:87793472:-_ENSMUSG00000020483_ENSMUST00000020775|mus_mus|mus_mus_mus_hu_False|38_98 (ssRNA)
RNA: B9 RNA with G97U, C99A, G100U, A101U, U103A, C104U, U106A
B12: chr11:87793471:87793472:-_ENSMUSG00000020483_ENSMUST00000020775|mus_mus|mus_mus_mus_hu_False|38_88 (ssRNA)
RNA: GGGAGUUCUACAGUCCGACGAUCUGGACUUGAAAAUAAAAGAAUAAGCUAGAUUUCCCACCCCCCCACAUUGUCAACCCUACACGAGAGUUUUGAAUGAUUCAUAAGAAAAUCAGCAGCUCAAACGGCAAUGACCACCCCACCCAACAGAGGAUUGAGCAUCA
B13: chr11:87793471:87793472:-_ENSMUSG00000020483_ENSMUST00000020775|mus_mus|mus_mus_mus_hu_False|88_98 (ssRNA)
RNA: B9 RNA with G50A, C54U, C55U
B14: chr11:87793471:87793472:-_ENSMUSG00000020483_ENSMUST00000020775|mus_mus|mus_mus_mus_hu_False|68_98 (ssRNA)
RNA: B9 RNA with U70G
B15: chr11:87793471:87793472:-_ENSMUSG00000020483_ENSMUST00000020775|mus_mus|mus_mus_mus_hu_False|1_108 (ssRNA)
RNA: GGGAGUUCUACAGUCCGACGAUCUGGGGGCUGGGGAAAAAGAAUAAGCUGGAUCCCCCACCCCCCCACAUUGUCAACCCUACACGAGAGUUUUGAAGGCGACUCAUGAAAAUCAGCAGCUCAAACGGCAAUGACCACCCACCCCAACAGAGGAUUGAGCAUCA
B16: chr11:87793471:87793472:-_ENSMUSG00000020483_ENSMUST00000020775|mus_mus|mus_mus_mus_hu_False|1_98 (ssRNA)
RNA: B9 RNA with C140A, A141C
B17: chrX:16864032:16864033:-_ENSG00000102054_ENST00000404022|hu_hu|FALSE|FALSE (ssRNA)
RNA: GGGAGUUCUACAGUCCGACGAUCCAUGAUGUUAUCCUCAGACACUGAGCAAAUGACCCAAGGCUCAUUGGGGUUCCAGCUAAAAUCUGAAAUCUUAGCAGUGUGUCCUCCAUGAAUAAACAGGAGUUCUGGAGGCCCAUCUUCCAACAGAGGAUUGAGCAUCA
B18: chr11:87793471:87793472:-_ENSMUSG00000020483_ENSMUST00000020775|mus_mus|mus_mus_mus_hu_False|58_98 (ssRNA)
RNA: B9 RNA with C82U, A83G
B19: chr4:57314706:57314707:+_ENSG00000128050_ENST00000264221|hu_mus|hu_hu_hu_mus_True|18_58 (ssRNA)
RNA: B10 RNA with C78G, C86G, G141A
B20: chr14:103803487:103803488:+_ENSG00000100664_ENST00000558506|hu_hu|FALSE|FALSE (ssRNA)
RNA: GGGAGUUCUACAGUCCGACGAUCGAGUUUAUGAUGUGUGUCAAGCAUGCCUCGAUAGCCACAGGCUUUACAAGAAUUACCUAUUGUUUGCUUCUUUGGAUUGACAUGCAAAUCUGUUUCAGGAUUCUCACAUUCAGGACAGAGCAACAGAGGAUUGAGCAUCA
B21: chr11:68315578:68315579:+_ENSG00000110075_ENST00000393800|perfect_dup|motif|central (ssRNA)
RNA: GGGAGUUCUACAGUCCGACGAUCUGGAGGUUCGAUACACGUCAGGAGCCUGAGCAACAAAUCCAUGAUAGCAGAAGUUCCGGUGUGCUUUAUAAUAAGGUCUACAAAAUCAUGCUUCUUCUUUAAGAAAUCCACAAUCUGUUCCAACAGAGGAUUGAGCAUCA
B22: chr2:216981417:216981418:+_ENSG00000079246_ENST00000392132|hu_hu|hu_hu_hu_mus_True|28_68 (ssRNA)
RNA: GGGAGUUCUACAGUCCGACGAUCCUGAUACUGGUCCUUGCCAGCAAGGGCAUUAUCAGUGCCAUCUGUACCAAACAGGACUAACGCAAUCUCAUCUUUGCUCUCCGCAAACACCUGUCGUUGGACAAACAUAGUCAUCACUUUCAACAGAGGAUUGAGCAUCA

Where a chain is given by its changes, count along the chain named. In all, about 24,000 sequences were measured (“enrichment r”: median about 0.99, highest 2% from about 3.7 on). The sample holds the highest values, similar sequences and a random draw of the others, so the mix is not that of the screen.

The target of this test is T1, UNK ZnF1-3. The test is described as follows: nsRBNS (natural sequence RNA bind-n-seq); RBNS binding buffer (assumed for nsRBNS): 25 mM Tris pH 7.5, 150 mM KCl, 3 mM MgCl2, 0.01% Triton X-100, 500 ug/ml BSA, 20 U/ml SUPERase-In, 4 C; UNK is unkempt and MSI1 is Musashi-1; names of the RNAs are library labels; protein concentration not given here; high values mean tight binding.
The molecule B1 displayed a binding signal of 1.72 enrichment R.

The molecule B2 showed a binding signal of 1.27 enrichment R.

B3: the binding signal worked out at 1.36 enrichment R.

Regarding B4, the binding signal worked out at 0.882 enrichment R.

B5 returned a binding signal of 0.567 enrichment R.

In turn, B6 came in with a binding signal of 0.836 enrichment R.

For the molecule B7, the binding signal was 1.01 enrichment R.

Take B8: the binding signal amounted to 0.924 enrichment R.

In turn, B9 came in with a binding signal of 4.07 enrichment R.

B10: the binding signal is 0.937 enrichment R.

B11 came in with a binding signal of 4.29 enrichment R.

As to B12, the binding signal came out at 1.97 enrichment R.

Regarding B13, the binding signal is 3.58 enrichment R.

In turn, B14 returned a binding signal of 3.54 enrichment R.

In turn, B15 registered a binding signal of 1.72 enrichment R.

B16 had a binding signal of 3.94 enrichment R.

The molecule B17 gave a binding signal of 1.18 enrichment R.

As for B18, the binding signal was 3.93 enrichment R.

On to B19, for which the binding signal came out at 0.97 enrichment R.

The molecule B20 gave a binding signal of 1.32 enrichment R.

Take B21: the binding signal came out at 1.87 enrichment R.

As for B22, the binding signal is 0.739 enrichment R.

Values taken from article PMC12136788.
